# About 1,000 (1.4%) of roughly 69,000 compounds showed an effect of 50% or more. The sample holds strong results, similar compounds and a random draw of the others, so the mix is not that of the screen.
# System: Leishmania donovani
# Assay: Leishmania intramacrophage assay
# Type: functional, organism-based
# Design: scale not given: in the data most compounds retested in dose-response had high values
smiles,measurement,setting,value
CCOc1ccc(NC(=O)N(C)Cc2cnn(C)c2)c(C)c1,Percent Effect,"30.3 µM, […]",28.5%
CC(C)N1CCO[C@H]2CN(C(=O)c3ccoc3)C[C@H]21.O=C(O)C(F)(F)F,Percent Effect,"30 µM, 30.03 µM",-20.99%
Cn1cnc2c1C(COCc1cccnc1)N(Cc1ccccn1)CC2 (configuration not stated),Percent Effect,"30 µM, 30.03 µM",6.459%
CC(C)(C)c1n[nH]c(C2CN(Cc3nnc(C4CCC4)o3)CCO2)n1 (configuration not stated),Percent Effect,30 µM,11.21%
CCN(C)c1ncnc2c1CCN(Cc1ccncc1)CC2.O=C(O)C(F)(F)F.O=C(O)C(F)(F)F.O=C(O)C(F)(F)F,Percent Effect,"30.3 µM, […]",31.79%
CCn1cc(CN(C)S(=O)(=O)c2ccc(Cl)cc2)cn1,Percent Effect,"30 µM, 30.03 µM",2.361%
CCn1cc(CN(C)S(=O)(=O)c2cnn(C)c2)cn1,Percent Effect,"30.3 µM, […]",50.44%
CCn1cc(CN(C)S(=O)(=O)c2ccccc2)cn1,Percent Effect,"30.3 µM, […]",11.15%
C[C@@H]1CN(Cc2ccoc2)C[C@]12CCN(CC(=O)N(C)C)C2=O.O=C(O)C(F)(F)F,Percent Effect,"30.3 µM, […]",1.993%
NC(=O)c1ccnc(N2CCCC(CO)(Cc3ccc(F)cc3)C2)c1 (configuration not stated),Percent Effect,"30.3 µM, […]",16.75%
O=S(=O)(CCCN1CCOC(Cn2cccn2)C1)c1ccccc1 (configuration not stated),Percent Effect,"30.3 µM, […]",8.687%
Cc1noc([C@H]2COC[C@H]3CN(C(=O)Cc4cccc(F)c4)C[C@H]32)n1,Percent Effect,"30.3 µM, […]",29.86%
Cc1noc(C)c1CN(C)C(=O)c1ccc(NC2CC2)nc1,Percent Effect,"30 µM, 30.03 µM",24.65%
Cc1noc(C)c1CN(C)C(=O)c1ccc(O)nc1,Percent Effect,30 µM,24.33%
Cc1noc(C)c1CN(C)C(=O)c1cnc(C2CC2)nc1O,Percent Effect,"30.3 µM, […]",65.78%
CSCC(=O)N1C[C@H]2CC[C@@H]1CN(Cc1ccccc1)C2,Percent Effect,"30 µM, 30.03 µM",50.94%
O=C(CSc1ccncc1)N1C[C@H]2CC[C@@H]1CN(Cc1cccnc1)C2,Percent Effect,"30 µM, 30.03 µM",35.98%
O=C(CSc1ncccn1)N1C[C@H]2CC[C@@H]1CN(Cc1ccncc1)C2,Percent Effect,"30 µM, 30.03 µM",54.88%
O=C(CC(F)(F)F)N1C[C@H]2CC[C@@H]1CN(Cc1ccccc1)C2,Percent Effect,"30.3 µM, […]",17.26%
CCOC(=O)N1C[C@H]2CC[C@@H]1CN(Cc1ccccc1)C2,Percent Effect,"30.3 µM, […]",27.53%
O=C(CSc1ccccc1)N1C[C@H]2CC[C@@H]1CN(Cc1ccncc1)C2,Percent Effect,"30.3 µM, […]",14.29%
[O-][S+](Cc1c(F)cccc1Cl)Cc1nnnn1C1CC1 (configuration not stated),Percent Effect,"30.3 µM, […]",-31.87%
COCCC(C)NC(=O)c1cc(Br)c2c(c1)OCCO2 (configuration not stated),Percent Effect,30 µM,12.78%
Cc1nc(COc2cccc(C#N)c2)no1,Percent Effect,"30 µM, 30.03 µM",-12.6%
Cc1n[nH]c(C2CN(CC(=O)NCCc3ccccc3C)CCO2)n1 (configuration not stated),Percent Effect,"30.3 µM, […]",-38.97%
CCCc1cncnc1N1CCC(NCc2ccc(O)cc2)CC1,Percent Effect,"30.3 µM, […]",-3.143%
CCCc1cncnc1N1CCC(NCc2ccncc2)CC1,Percent Effect,"30.3 µM, […]",-13.54%
CCCc1cncnc1N1CCC(NCc2cc3ccccc3[nH]2)CC1,Percent Effect,"30.3 µM, […]",84.37%
CC(=O)N1CCN(c2cc(C3CN(C(C)=O)CCO3)nc(C)n2)CC1 (configuration not stated),Percent Effect,"30.3 µM, […]",2.386%
CC(C)c1ccc(C#N)c(N2CC(C)(C)[C@@](C)(O)C2)n1,Percent Effect,"30.3 µM, […]",3.251%
Cc1cc(C)n(CC2CN(CCOc3ccccc3C#N)CCO2)n1 (configuration not stated),Percent Effect,30 µM,10.79%
CCn1ncc2c1C(COC)CN(c1ncc(F)cn1)C2.O=C(O)C(F)(F)F.O=C(O)C(F)(F)F (configuration not stated),Percent Effect,"30.3 µM, […]",50.28%
COCC1CN(c2ncc(F)cn2)Cc2cnn(C)c21.O=C(O)C(F)(F)F.O=C(O)C(F)(F)F (configuration not stated),Percent Effect,"30.3 µM, […]",22.2%
CCn1ncc2c1C(COC)CN(Cc1ccc(F)cc1)C2.O=C(O)C(F)(F)F.O=C(O)C(F)(F)F (configuration not stated),Percent Effect,"30.3 µM, […]",-25.2%
Cc1cccc(S(=O)(=O)N2CCC3(CC2)CC(N(C)C)CO3)c1 (configuration not stated),Percent Effect,"30.3 µM, […]",50.39%
CCOC1COC2(CCN(S(=O)(=O)c3cccc(F)c3)CC2)C1 (configuration not stated),Percent Effect,"30 µM, 30.03 µM",-15.08%
CCOC1COC2(CCN(S(=O)(=O)c3cccc(C)c3)CC2)C1 (configuration not stated),Percent Effect,"30.3 µM, […]",23.7%
COC1COC2(CCN(S(=O)(=O)c3ccc(F)cc3)CC2)C1 (configuration not stated),Percent Effect,"30.3 µM, […]",5.953%
CN(C)C1COC2(CCN(S(=O)(=O)c3ccc(F)cc3)CC2)C1.O=C(O)C(F)(F)F (configuration not stated),Percent Effect,"30.3 µM, […]",52.86%
CCOC1COC2(CCN(S(=O)(=O)c3ccc(F)cc3)CC2)C1 (configuration not stated),Percent Effect,"30.3 µM, […]",12.78%
CC(Oc1ccccc1C#N)C(=O)NC1CC1 (configuration not stated),Percent Effect,"30.3 µM, […]",8.957%
Cc1cnn(C2CN(c3nc(C)cc(N(C)C)n3)C2)c1,Percent Effect,"30.3 µM, […]",24.16%
CC1CCN(CC(=O)N(C)CCc2noc(C3CC3)n2)C1=O (configuration not stated),Percent Effect,"30.3 µM, […]",26.42%
CN(Cc1noc2c1CCCC2)C(=O)CN1C(=O)COc2ccccc21,Percent Effect,"30.3 µM, […]",18.25%
CN(CCc1noc(C2CC2)n1)C(=O)CN1C(=O)COc2ccccc21,Percent Effect,"30.3 µM, […]",99.57%
CC(C)Oc1ncccc1CNC(=O)c1ccccn1,Percent Effect,"30.3 µM, […]",-8.458%
CN(Cc1ccc(F)c(F)c1)Cc1cc2c(cc1Br)OCCO2,Percent Effect,"30.3 µM, […]",17.19%
Cc1ccc(CNCC2Cn3nncc3CO2)o1 (configuration not stated),Percent Effect,"30.3 µM, […]",8.133%
c1cc(CNCC2Cn3nncc3CO2)ccn1 (configuration not stated),Percent Effect,"30.3 µM, […]",1.96%
c1coc(CNCC2Cn3nncc3CO2)c1 (configuration not stated),Percent Effect,"30.3 µM, […]",55.14%
CCNc1ccnc(NCC2(N(C)C)CCOCC2)n1,Percent Effect,"30.3 µM, […]",31.76%
CCc1ncc(C(=O)N2CC(Oc3ccccc3Cl)C2)cn1,Percent Effect,"30.3 µM, […]",18.16%
COCCN1C[C@H]2CCN(C(=O)c3cc(C)on3)CC[C@H]2S1(=O)=O,Percent Effect,"30.3 µM, […]",-11.97%
Cc1ccc(CNC(=O)NCc2csc(C)n2)cn1,Percent Effect,"30 µM, 30.03 µM",22.66%
Cc1nnc2n1CCN(CCCS(=O)(=O)c1ccccc1)C2,Percent Effect,"30.3 µM, […]",27.12%
CCN(C)c1ncnc2c1CCN(CC1CCOC1)CC2.O=C(O)C(F)(F)F (configuration not stated),Percent Effect,"30.3 µM, […]",-1.105%
CN(C)c1ncnc2c1CCN(CC1CCOCC1)CC2.O=C(O)C(F)(F)F,Percent Effect,"30.3 µM, […]",3.553%
CCN(CC)c1ncnc2c1CCN(CC1CCOCC1)CC2.O=C(O)C(F)(F)F,Percent Effect,"30.3 µM, […]",50.25%
Cc1ccc(CN2CCn3c(CNS(C)(=O)=O)nnc3C2)s1,Percent Effect,"30.3 µM, […]",21.51%
COc1cc(OC)nc(N2CCC3(CC2)OCCCC3O)n1 (configuration not stated),Percent Effect,"30.3 µM, […]",12.31%
c1cc(-c2ccc(CN3CCCC4(CCNC4)C3)s2)[nH]n1 (configuration not stated),Percent Effect,"30.3 µM, […]",24.83%
Fc1cnccc1CN1CCCC2(CCN(c3ncccn3)CC2)C1.O=C(O)C(F)(F)F,Percent Effect,"30.3 µM, […]",6.498%

# Source: ChEMBL document CHEMBL3988442, “University of Dundee, Small-Polar-MMV Screening Library” (2021)
